Test results published in PubChem BioAssay (NCATS).
Records with an inconclusive call do not appear. Active and inactive are the calls of the source. Unless noted, calls come from the whole dose curve; as a rule, active = well fitted curve in the direction sought with a large enough effect; inconclusive = small, poorly fitted or top-dose-only effect, or another doubt; inactive = no such curve, though single readings can be large; an effect the other way counts as inactive or inconclusive.

Key:
[1] = Cell Viability - BJ (AID 421; calls by dose curve;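 note: potency is the fitted concentration of half-maximal effect; cells exposed to compound for 40 hours at 37 °C before readout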); conditions: BJ fibroblast viability, qHTS
Method in brief: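 Normal human BJ foreskin fibroblasts, 1500/well in complete medium, treated 40 hr at 37 °C. Cellular ATP by CellTiter-Glo luminescence; normalized to DMSO and 100 uM tamoxifen, AC50 from Hill fit.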

[2] = Cell Viability - Jurkat (AID 426;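 active = dose-dependent loss of cell ATP signal giving a full or clear fitted curve, ranked by lower potency value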; note: potency is the fitted concentration of half-maximal effect); conditions: qHTS
Method in brief: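 Cytotoxicity taken as drop in cellular ATP (CellTiter-Glo luminescence, 20 min room temperature) after 40 hr, 37C treatment of 5000 Jurkat Clone E6-1 cells per well; concentration-response fitted with Hill equation for AC50.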

[3] = Cell Viability - Hek293 (AID 427;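 active = compounds whose dose-response curve shows a full or clear partial loss of cell viability, called from curve shape rather than a numeric limit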;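 note: potency is the fitted concentration of half-maximal effect; cells exposed to compound for 40 hours at 37 °C before reading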); conditions: qHTS
Method in brief: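 HEK293 cells in complete medium were exposed to compound for 40 hr at 37 °C, then cellular ATP was read by CellTiter-Glo luminescence. Data were normalized to DMSO (basal) and 100 uM tamoxifen (100% inhibition), and AC50 came from Hill fits.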

[4] = Cell Viability - MRC5 (AID 434; calls by dose curve;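 note: potency is the fitted concentration of half-maximal effect; potency reflects cytotoxicity seen as loss of intracellular ATP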); conditions: MRC5 lung fibroblast viability, qHTS
Method in brief: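 Decrease in intracellular ATP, quantified by luciferase light output, reflects compound toxicity toward MRC5 cells exposed for 40 hr in complete culture medium. Concentration-response curves, scaled between DMSO and 100 uM tamoxifen, gave AC50 values.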

[5] = molecular target: Mitogen-activated protein kinase 10 (Mus musculus) (UniProt Q61831); test: JNK3 AlphaScreen Assay (AID 530; active = well fitted curve in either direction with a large enough effect, not every such curve was filed as active;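 note: kinase came from lysate of stimulated human HepG2 cells; signal reports phosphorylation of biotinylated GST-cJun 1-79 at Ser73 with 10 µM ATP; % is set by controls: 0 for no effect and ±100 for the full control effect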)
Method in brief: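 Phosphorylation of biotinylated GST-cJun(1-79) at Ser73 is measured by AlphaScreen proximity luminescence. Enzyme is JNK3 in HepG2 lysates activated with interleukin-1beta and tumor necrosis factor alpha; ATP is 10 uM final.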

[6] = Cell Viability - NIH 3T3 (AID 541); conditions: NIH 3T3 cell viability, qHTS; activity change, negative = cytotoxicity: at 92.2 µM (top of the series);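 note: plate controls were DMSO alone for no effect and tamoxifen positive control for full effect; nearly all actives have a fitted effect of over 25% in size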
Method in brief: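 Intracellular ATP (CellTiter-Glo luminescence, 20 min at room temperature) measured after 40 hr compound exposure at 37 °C of 1000 NIH 3T3 mouse fibroblasts/well in complete medium; AC50 derived by Hill-equation modelling of qHTS concentration-response curves.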

[7] = Cell Viability - HUV-EC-C (AID 542); note: % is set by controls: 0 for no effect and ±100 for the full control effect; nearly all actives have a fitted effect of over 35% in size
Method in brief: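 CellTiter-Glo luminescence measured ATP loss in HUV-EC-C cells (1000/well) after 40 hr compound exposure at 37 °C, in complete culture medium. Concentration-response data were Hill-fitted to give AC50.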

[8] = Cell Viability - H-4-II-E (AID 543); note: % is set by controls: 0 for no effect and ±100 for the full control effect; nearly all actives have a fitted effect of over 35% in size
Method in brief: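 CellTiter-Glo luminescence (intracellular ATP) measured after 40 h compound exposure at 37 °C in H-4-II-E rat hepatoma cells seeded at 1500/well. Values are AC50s fitted with the standard Hill equation.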

[9] = Cell Viability - SH-SY5Y (AID 544); note: nearly all actives have a fitted effect of over 55% in size
Method in brief: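 Cytotoxicity measured via ATP-dependent luciferase luminescence (CellTiter-Glo) following 40 h, 37 °C exposure of 1500 SH-SY5Y cells per well. Concentration-response data were fitted with the standard Hill equation to give AC50.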

[10] = Cell Viability - Renal Proximal Tubule (AID 545); conditions: renal proximal tubule cells viability, primary cells of rat origin; at 91.7 µM (top of the series); note: nearly all actives have a fitted effect of over 40% in size
Method in brief: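 Luminescent ATP signal (CellTiter-Glo) served as the viability read-out after 40 hr compound exposure of freshly isolated rat proximal tubule cells at 37 °C. Concentration-dependent ATP loss was fitted with the Hill equation to give AC50.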

[11] = Cellular Toxicity (caspase-3) HepG2 (AID 654);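 note: cells exposed to compound for 16 hours before reading; 0% = DMSO alone and 100% = caspase signal from 100 µM tamoxifen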
Method in brief: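 Caspase 3/7 activation is measured as a luminescence increase (aminoluciferin substrate) after 16 h compound exposure of human hepatocarcinoma HepG2 cells. AC50 values are Hill fits, scaled between DMSO baseline and 100 uM tamoxifen stimulation.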

[12] = Cellular Toxicity (caspase-3) Jurkat (AID 655); conditions: Jurkat caspase-3 activation, luminescence, DMSO = 0%, tamoxifen = 100%; at 92.2 µM (top of the series);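 note: cells exposed to compound for 16 h at 37 °C before reading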
Method in brief: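 5000 Jurkat cells/well; compound 16 hr, 37 °C; Caspase-Glo 3/7 added, 20 min RT; luminescence read. Norm: DMSO = 0%, tamoxifen 100 uM = 100%. AC50, Hill model.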

[13] = Cellular Toxicity (caspase-3) HUV-EC-C (AID 656)
Method in brief: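 qHTS; HUV-EC-C, 1000 cells/well; 5 hr settle, 16 hr cmpd, 37°C; Caspase-Glo 3/7, 20 min RT; luminescence. Norm: DMSO = 0%, tamoxifen 100 uM = 100%. Hill-fit AC50.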

[14] = Cellular Toxicity (caspase-3) SHSY5Y (AID 657)
Method in brief: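 qHTS, SH-SY5Y, 1500 cells/well, 5 h pre-incubation 37 °C; compound 16 h 37 °C; Caspase-Glo 3/7 1 h RT; luminescence. Norm.: DMSO = 0, 10 uM staurosporine = 100%. Hill fit → AC50.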

[15] = Cellular Toxicity (caspase-3) BJ (AID 658);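 note: 0% = DMSO basal and 100% = 10 µM staurosporine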
Method in brief: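 Plated BJ cells (1000/well) rested 5 hr, received compound for 16 hr at 37 °C, then Caspase-Glo 3/7 reagent for 1 hr at room temperature before luminescence reading.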

[16] = Cellular Toxicity (caspase-3) MRC-5 (AID 659);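 note: 0% = DMSO basal and 100% = 10 µM staurosporine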
Method in brief: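 Apoptosis readout in MRC-5 cells: luciferase light generated after caspase 3/7 cleaves a peptide-aminoluciferin substrate, measured post 16 hr compound incubation at 37 °C.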

[17] = Cellular Toxicity (caspase-3) Mesangial (AID 660);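 note: combined caspase 3 and 7 activity read by Caspase-Glo luminescence; cells exposed to compound for 16 h before the caspase read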
Method in brief: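 Caspase 3/7 activation measured by Caspase-Glo 3/7 luminescence (20 min, room temperature) following 16 h exposure of mesangial cells (1000/well); AC50 from Hill-equation fit, normalized to DMSO and 100 uM tamoxifen.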

[18] = Cellular Toxicity (caspase-3) H-4-II-E (AID 663); conditions: Potency: caspase-3 activation;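 note: cells exposed to compound for 16 hr before readout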
Method in brief: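 Caspase 3/7 activation measured in H-4-II-E cells in complete culture medium after 16 hr treatment at 37 °C, using luciferase-coupled substrate readout; AC50 values come from Hill-equation fits of normalized concentration-response data.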

[19] = Cellular Toxicity (caspase-3) Hek293 (AID 664);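 note: cells exposed to compound for 16 h at 37 °C before readout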
Method in brief: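 Concentration-response qHTS: caspase 3/7 activation measured by luminescent aminoluciferin substrate cleavage after 16 h compound exposure of Hek 293 cells. AC50 from Hill equation, with DMSO as basal and 100 uM tamoxifen as 100%.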

[20] = Cellular Toxicity (caspase-3) N2a (AID 665);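 note: compound exposure lasted 16 h at 37 °C before readout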
Method in brief: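 Caspase-3/7 activation measured as luminescence from Caspase-Glo reagent (1 h, room temperature) after 16 h compound exposure of mouse N2a cells. AC50 values from Hill-equation concentration-response, scaled between DMSO and 10 uM staurosporine.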

[21] = Cellular Toxicity (caspase-3) NIH 3T3 (AID 666);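 note: caspase signal read after 16 h compound exposure; 0% = DMSO basal and 100% = 100 µM tamoxifen stimulation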
Method in brief: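 Caspase-Glo 3/7 luminescence reported caspase activation in 1000 NIH 3T3 cells/well after 16 h compound exposure at 37 C. DMSO set basal and 100 uM tamoxifen set 100% stimulation; concentration-response modeled with the Hill equation for AC50.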

[22] = Cellular Toxicity (caspase-3) Renal Proximal Tubule (AID 667);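 note: cells exposed to compound for 16 hours at 37 °C before detection; 0% = DMSO basal and 100% = 10 µM staurosporine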
Method in brief: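 AC50 derived by standard Hill fit of concentration-response data, normalized between DMSO basal and 10 uM staurosporine as 100% stimulation. Cells: primary rat kidney proximal tubule, 16 h treatment at 37 °C.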

[23] = Cell Viability - LYMP2-001 (AID 921);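 note: 0% = DMSO only and full inhibition = tetraoctylammonium bromide control wells; nearly all actives have a fitted effect of over 70% in size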
Method in brief: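 Steps: seed 2500 lymphoblastoid cells/well; 5 hr, 37 C; add compound; 24 hr, 37 C; CellTiter-Glo reagent, 30 min room temperature; read luminescence. Concentration-response modeled by Hill equation for AC50.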

[24] = MultiTox-Fluor Cytotoxicity Assay - LYMP1-001 - Dead Cells (AID 946);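 note: 0% = DMSO and 100% = tetraoctylammonium bromide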
Method in brief: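 LYMP1-001 lymphoblastoid cells (2500/well) treated 16 h at 37 C. Dead-cell protease cleavage of bis-AAF-R110 read at Ex/Em 485/520. Normalized to DMSO and 15 uM tetraoctylammonium bromide; AC50 from Hill fits.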

[25] = MultiTox-Fluor Cytotoxicity Assay - LYMP1-001 - Live Cells (AID 947);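 note: 0% = DMSO only and full inhibition = tetraoctylammonium bromide control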
[26] = Cell Viability - LYMP1-002 - Assay at 16 hr (AID 948);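 note: 0% = DMSO alone and full effect = 92 µM tetraoctylammonium bromide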
Method in brief: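 Seed 2500 LYMP1-002 cells per well in complete medium and hold 5 hr at 37 C. Add compound across a concentration series and incubate 16 hr at 37 C. Add CellTiter-Glo, wait 30 min at room temperature, read luminescence.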

[27] = MultiTox-Fluor Cytotoxicity Assay - LYMP1-002 - Live Cells (AID 955); note: % is set by controls: 0 for no effect and ±100 for the full control effect
Method in brief: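 After 16 h compound exposure at 37 C, live LYMP1-002 lymphoblastoid cells (2500/well) were quantified by cleavage of cell-permeant GF-AFC substrate, read at 405/510 nm after 60 min. Concentration-response fitted with Hill equation for AC50.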

[28] = MultiTox-Fluor Cytotoxicity Assay - LYMP1-003 - Dead Cells (AID 961);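 note: 0% = DMSO and 100% = tetraoctylammonium bromide; nearly all actives have a fitted effect of over 70% in size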
Method in brief: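 LYMP1-003 human lymphoblastoid cells (2500/well) exposed to compound 16 h at 37 C in complete medium; dead-cell protease read with bis-AAF-R110 fluorescence (Ex/Em 485/520) after 60 min at room temperature. Normalized to DMSO and 15 uM tetraoctylammonium bromide; AC50 from Hill fit.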

[29] = MultiTox-Fluor Cytotoxicity Assay - LYMP1-003 - Live Cells (AID 962);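 note: 0% = DMSO only and full loss = 92 µM tetraoctylammonium bromide; cytotoxic hits lower the live-cell protease signal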
Method in brief: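 Live-cell protease activity (GF-AFC substrate, 405/510 nm, 60 min at room temperature) after 16 h, 37 C compound exposure of human lymphoblastoid LYMP1-003 cells; concentration-response fitted to the Hill equation for AC50.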

[30] = Cell Viability - LYMP1-003 - Assay at 24 hr (AID 963);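 note: plate controls were DMSO only for no effect and tetraoctylammonium bromide positive control for full effect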
Method in brief: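 Concentration-response qHTS: ATP loss measured by CellTiter-Glo luminescence after 24 h compound exposure at 37 C. Cells were LYMP1-003 human lymphoblastoid, 2500 per well. AC50 derived via standard Hill equation modeling.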

[31] = Cell Viability - LYMP1-003 - Assay at 40 hr (AID 964); note: % is set by controls: 0 for no effect and ±100 for the full control effect; nearly all actives have a fitted effect of over 60% in size
Method in brief: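 Viability is taken as cellular ATP, read by CellTiter-Glo luminescence after 40 h of compound exposure at 37 C. Cells: human lymphoblastoid line LYMP1-003 at 2500/well; AC50 values derived by Hill-equation fitting of concentration-response data.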

[32] = Cell Viability - LYMP2-003 (AID 965);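 note: cells exposed to compounds for 24 h before reading; 0% = DMSO only and full effect = 92 µM tetraoctylammonium bromide; nearly all actives have a fitted effect of over 50% in size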
Method in brief: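 Seed 2500 lymphoblastoid cells/well; incubate 5 hr, 37 C; add compounds; incubate 24 hr, 37 C; add CellTiter-Glo, 30 min RT; read luminescence. AC50 from Hill fit.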

[33] = Cell Viability - LYMP2-005 (AID 967);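 note: plate controls were DMSO only for no effect and 92 µM tetraoctylammonium bromide control for full effect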
Method in brief: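 Acute cytotoxicity is scored as a concentration-dependent drop in intracellular ATP in human lymphoblastoid LYMP2-005 cells after 24 h compound treatment. ATP is quantified by luciferase luminescence, and AC50 is derived by Hill-equation modelling.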

[34] = Cell Viability - LYMP2-009 (AID 968);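 note: 0% = DMSO alone and the full-kill end = tetraoctylammonium bromide at 92 µM; nearly all actives have a fitted effect of over 55% in size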
[35] = Cell Viability - LYMP2-011 (AID 969);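 note: 0% = DMSO only and full inhibition = 92 µM tetraoctylammonium bromide; nearly all actives have a fitted effect of over 60% in size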
Method in brief: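 Cytotoxicity qHTS with ATP content as read-out: lymphoblastoid cells (2500/well) exposed to compound for 24 h at 37 C, then luciferase luminescence measured. Concentration-response data fitted with the standard Hill equation to give AC50.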

[36] = Cell Viability - LYMP2-013 (AID 970);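 note: 0% = DMSO only and full inhibition = tetraoctylammonium bromide control; nearly all actives have a fitted effect of over 55% in size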
Method in brief: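 qHTS cytotoxicity: ATP-dependent luminescence (CellTiter-Glo, 30 min room temperature) read after 24 h compound exposure at 37 C of 2500 LYMP2-013 lymphoblastoid cells per well. Concentration-response fitted with Hill equation to give AC50.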

[37] = Cell Viability - LYMP2-015 (AID 971);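 note: 0% = DMSO only and full effect = 92 µM tetraoctylammonium bromide; nearly all actives have a fitted effect of over 55% in size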
Method in brief: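 Cytotoxicity readout: decrease in intracellular ATP (CellTiter-Glo luminescence) in 2500 LYMP2-015 lymphoblastoid cells/well after 24 h compound exposure at 37 C. Concentration-response data fitted with the standard Hill equation to give AC50.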

[38] = Cell Viability - LYMP2-017 (AID 972)
Method in brief: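 CellTiter-Glo luminescence (cellular ATP, 30 min RT) measured cytotoxicity after 24 hr compound treatment at 37 C. Cells were a human lymphoblastoid line, LYMP2-017, plated at 2500/well and incubated 5 hr first; concentration-response fitted with Hill equation for AC50.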

[39] = Cell Viability - LYMP2-019 (AID 973)
Method in brief: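 AC50 values come from Hill-equation fits of luminescent intracellular ATP (CellTiter-Glo, 30 min, room temperature) following 24 h compound exposure at 37 C. Cells: LYMP2-019 lymphoblastoid line, 2500 per well, in complete culture medium.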

[40] = Cell Viability - LYMP2-021 (AID 974)
Method in brief: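 AC50 values come from Hill-equation fits to CellTiter-Glo luminescence (ATP content), read after 24 hour compound exposure at 37 C of 2500 LYMP2-021 lymphoblastoid cells/well; tetraoctylammonium bromide as positive control.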

[41] = Cell Viability - LYMP2-025 (AID 976);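 note: plate controls were DMSO only for no effect and tetraoctylammonium bromide control for full effect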
Method in brief: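 Cytotoxicity read as loss of intracellular ATP (luciferase luminescence) after 24 h compound treatment at 37 C. Uses LYMP2-025 lymphoblastoid cells in 1536-well format; Hill-equation modelling gives AC50; tetraoctylammonium bromide as positive control.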

[42] = Cell Viability - LYMP2-002 (AID 977)
Method in brief: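 In this qHTS viability screen, 2500 human lymphoblastoid cells per well receive compound for 24 hr at 37 C, and luciferase-based ATP luminescence gives the viability signal. Tetraoctylammonium bromide serves as positive control.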

[43] = Cell Viability - LYMP2-006 (AID 978)
Method in brief: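 Cells are seeded at 2500 per well and rested 5 hr at 37 C. Compounds are added across a concentration series for 24 hr at 37 C, after which ATP is quantified by luciferase luminescence.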

CC12CCC(CC1=O)C2(C)C (stereo not drawn)
inactive: Potency [1] > 92 µM | Potency [2] > 92 µM | Potency [3] > 92 µM | Potency [4] > 92 µM | Potency [5] | Potency [6] | outcome [7] | Potency [8] | Potency [9] | activity change, negative = cytotoxicity [10] -5.29% | outcome [11] | caspase-3 activation [12] -3.1% | outcome [13] | outcome [14] | outcome [15] | outcome [16] | outcome [17] | Potency [18] | outcome [19] | outcome [20] | outcome [21] | outcome [22] | Potency [23] | Potency [24] | Potency [25] | Potency [26] | Potency [27] | Potency [28] | Potency [29] | Potency [30] | Potency [31] | Potency [32] | Potency [33] | Potency [34] | Potency [35] | Potency [36] | Potency [37] | Potency [38] | Potency [39] | Potency [40] | Potency [41] | Potency [42] | Potency [43]
